According to PubChem BioAssay (EPA / NIEHS):
Values joined by “and” are separate entries in the source; they are usually repeats but may differ in a detail not shown here. Equal entries are not always repeated. The source holds several records for some structures; these can differ, active in one and inactive in another. Active and inactive are the calls of the source. The calls were made as follows: active = hit-call score of the fitted dose curve at least 0.9, where 1 is the maximum; inactive = score below 0.9.

Columns and labels:
Details in all cases: mRNA level, 48 h; actives raise or lower the signal
[1] = read-out: ABC Transporter (ABCB11), ABCB11 (gene 8647); assay: LTEA_HepaRG_ABCB11: Life Technologies and Expression Analysis (LTEA) Assay for ABC Transporter (ABCB11) using HepaRG (AID 2283463)
Method in brief: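 HepaRG, 48 h exposure, 8-pt half-log CRC top 100 uM, 0.5% DMSO vehicle, duplicates. Readout: TaqMan qRT-PCR of ABCB11 mRNA, housekeeping-normalized (ACTB/GAPDH/POLR2A). Bidirectional fit vs DMSO baseline.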

[2] = read-out: ABC Transporter (ABCC2), ABCC2 (gene 1244); assay: LTEA_HepaRG_ABCC2: Life Technologies and Expression Analysis (LTEA) Assay for ABC Transporter (ABCC2) using HepaRG (AID 2283464)
Method in brief: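 HepaRG, 48 h post-plating; serum-free induction medium; cpd 8-pt, 100 uM top, half-log, 0.5% DMSO, duplicate, 48 h. Readout: ABCC2 mRNA by qRT-PCR, norm. ACTB/GAPDH/POLR2A. Bidirectional fit vs DMSO baseline.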

[3] = read-out: Broad substrate specificity ATP-binding cassette transporter ABCG2 (Homo sapiens) (UniProt Q9UNQ0); assay: LTEA_HepaRG_ABCG2: Life Technologies and Expression Analysis (LTEA) Assay for ABC Transporter (ABCG2) using HepaRG (AID 2283465)
Method in brief: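 HepaRG, 48 h exposure, 8-pt half-log series from 100 uM, 0.5% DMSO vehicle, duplicates. Readout: ABCG2 transcript by qRT-PCR (Fluidigm array), housekeeping-normalized; bidirectional curve fit relative to DMSO baseline.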

[4] = read-out: Peroxisomal acyl-coenzyme A oxidase 1 (ACOX1) gene, ACOX1 (gene 51); assay: LTEA_HepaRG_ACOX1: Life Technologies and Expression Analysis (LTEA) Assay for Peroxisomal acyl-coenzyme A oxidase 1 (ACOX1) gene using HepaRG (AID 2283467)
Method in brief: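 HepaRG, 48 h chemical exposure, 8-pt half-log series from 100 uM top, 0.5% DMSO vehicle, duplicates. Readout: ACOX1 mRNA by Fluidigm qRT-PCR, housekeeping-normalized; bidirectional fit vs DMSO baseline.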

[5] = read-out: Alkaline Phosphatase, Placental (ALPP) gene, ALPP (gene 250); assay: LTEA_HepaRG_ALPP: Life Technologies and Expression Analysis (LTEA) Assay for Alkaline Phosphatase, Placental (ALPP) gene using HepaRG (AID 2283468);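 as to AC50: differentiated human HepaRG liver cells in serum-free induction medium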
Method in brief: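 HepaRG, 48 h plating then 48 h dosing, serum-free induction medium, 0.5% DMSO. 8 conc, half-log, max 100 uM, duplicates. Endpoint: ALPP transcript by qRT-PCR, housekeeping-normalized; gain or loss fitted vs DMSO.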

[6] = read-out: Bcl-2 (BAD) gene, BAD (gene 572); assay: LTEA_HepaRG_BAD: Life Technologies and Expression Analysis (LTEA) Assay for Bcl-2 (BAD) gene using HepaRG (AID 2283469)
Method in brief: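 HepaRG, 48 h exposure, 8-pt half-log curve from 100 uM in 0.5% DMSO, duplicates. Readout: TaqMan qRT-PCR for BAD mRNA, housekeeping-normalised (ACTB/GAPDH/POLR2A); gain or loss fitted against DMSO baseline.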

[7] = read-out: Bcl-2 (BAX) gene, BAX (gene 581); assay: LTEA_HepaRG_BAX: Life Technologies and Expression Analysis (LTEA) Assay for Bcl-2 (BAX) gene using HepaRG (AID 2283470)
Method in brief: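 Gene expression measured by Fluidigm qRT-PCR with three housekeeping genes for normalisation. HepaRG cells, plated 48 h beforehand, treated 48 h at up to 100 uM (8-point, half-log) in 0.5% DMSO. Bidirectional fitting versus DMSO.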

[8] = read-out: adenosine kinase (ADK) gene, ADK (gene 132); assay: LTEA_HepaRG_ADK: Life Technologies and Expression Analysis (LTEA) Assay for adenosine kinase (ADK) gene using HepaRG (AID 2283471)
Method in brief: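 Following 48 h exposure of HepaRG cells in 0.5% DMSO (top concentration 100 uM, duplicate wells), ADK mRNA induction or suppression was measured by qRT-PCR, normalised to ACTB/GAPDH/POLR2A, and fitted bidirectionally relative to vehicle.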

[9] = read-out: Alpha-fetoprotein (AFP) gene, AFP (gene 174); assay: LTEA_HepaRG_AFP: Life Technologies and Expression Analysis (LTEA) Assay for Alpha-fetoprotein (AFP) gene using HepaRG (AID 2283472)
Method in brief: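 AFP transcript measured by TaqMan qRT-PCR with three housekeeping genes for normalization, after 48 h chemical treatment of HepaRG cells (top 100 uM, half-log steps, 0.5% DMSO). Gain or loss fitted against vehicle.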

[10] = read-out: Apoptosis regulator Bcl-2 (Homo sapiens) (UniProt P10415); assay: LTEA_HepaRG_BCL2: Life Technologies and Expression Analysis (LTEA) Assay for Bcl-2 gene using HepaRG (AID 2283475)
Method in brief: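 qRT-PCR of BCL2 transcript, normalized to three housekeeping genes (ACTB, GAPDH, POLR2A), after 48 h chemical exposure of HepaRG cells; concentrations top 100 uM with half-log dilutions, 0.5% DMSO vehicle, duplicates; changes up or down fitted relative to vehicle.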

[11] = read-out: Bcl-2 (BID) gene, BID (gene 637); assay: LTEA_HepaRG_BID: Life Technologies and Expression Analysis (LTEA) Assay for Bcl-2 (BID) gene using HepaRG (AID 2283476)
Method in brief: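 Duplicate 48 h treatments of HepaRG cells in serum-free induction medium spanned 100 uM downward in half-log steps, 0.5% DMSO. Transcript change quantified by qRT-PCR against three housekeeping genes, fitted up or down versus DMSO.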

Caspase-3 (Homo sapiens) = Caspase-3 (Homo sapiens) (UniProt P42574); assay: LTEA_HepaRG_CASP3: Life Technologies and Expression Analysis (LTEA) Assay for cysteine-aspartic acid protease (CASP3) using HepaRG (AID 2283477)
Method in brief: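 Read-out is CASP3 mRNA level by TaqMan qRT-PCR in human HepaRG cells after 48 h chemical exposure. Eight half-log concentrations topping at 100 uM were tested in 0.5% DMSO; gain or loss was fitted relative to DMSO.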

[12] = read-out: Cytochrome P450 (CYP24A1), CYP24A1 (gene 1591); assay: LTEA_HepaRG_CYP24A1: Life Technologies and Expression Analysis (LTEA) Assay for Cytochrome P450 (CYP24A1) using HepaRG (AID 2283478)
Method in brief: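 HepaRG, 48 h chemical exposure, 8-pt half-log CRC from 100 uM, 0.5% DMSO vehicle, duplicates. Endpoint: CYP24A1 mRNA by Fluidigm TaqMan qRT-PCR, normalized ACTB/GAPDH/POLR2A; gain/loss fit vs DMSO.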

[13] = read-out: Cytochrome P450 (CYP1A2), CYP1A2 (gene 1544); assay: LTEA_HepaRG_CYP1A2: Life Technologies and Expression Analysis (LTEA) Assay for Cytochrome P450 (CYP1A2) using HepaRG (AID 2283479)
Method in brief: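 CYP1A2 transcript induction or loss, quantified by Fluidigm qRT-PCR against three housekeeping genes, was fitted bidirectionally against 0.5% DMSO controls. Human HepaRG cells received eight half-log concentrations from 100 uM over 48 h.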

[14] = read-out: Cytochrome P450 (CYP2B6), CYP2B6 (gene 1555); assay: LTEA_HepaRG_CYP2B6: Life Technologies and Expression Analysis (LTEA) Assay for Cytochrome P450 (CYP2B6) using HepaRG (AID 2283481)
Method in brief: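 HepaRG cells plated 48 h, switched to serum-free induction medium, then dosed 48 h (8 points, half-log from 100 uM, 0.5% DMSO). RNA isolated; CYP2B6 expression measured by qRT-PCR; gain or loss fitted relative to DMSO.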

[15] = read-out: Cytochrome P450 2C19 (Homo sapiens) (UniProt P33261); assay: LTEA_HepaRG_CYP2C19: Life Technologies and Expression Analysis (LTEA) Assay for CYP2C19 using HepaRG (AID 2283482)
Method in brief: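 Transcript levels of CYP2C19 were quantified by qRT-PCR after HepaRG cells were treated for 48 hours with test chemicals up to 100 uM (eight half-log concentrations, 0.5% DMSO vehicle). Gain or loss of signal was fitted relative to DMSO.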

[16] = read-out: cysteine-aspartic acid protease (CASP8), CASP8 (gene 841); assay: LTEA_HepaRG_CASP8: Life Technologies and Expression Analysis (LTEA) Assay for cysteine-aspartic acid protease (CASP8) using HepaRG (AID 2283480)
Method in brief: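 qRT-PCR readout of CASP8 mRNA, normalized to three housekeeping genes, after 48 h chemical exposure of HepaRG cells; 8-point half-log series, top 100 uM, 0.5% DMSO vehicle. Bidirectional curve fitting against DMSO baseline.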

[17] = read-out: Apolipoprotein A-V (APOA5) gene, APOA5 (gene 116519); assay: LTEA_HepaRG_APOA5: Life Technologies and Expression Analysis (LTEA) Assay for Apolipoprotein A-V (APOA5) gene using HepaRG (AID 2283474)
Method in brief: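 Readout is APOA5 transcript level by qRT-PCR on Fluidigm dynamic arrays, normalized to three housekeeping genes. HepaRG cultures received chemicals for 48 h at up to 100 uM (half-log steps, 0.5% DMSO), with gain or loss scored relative to DMSO.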

Measured: AC50

Chain of Cytochrome P450 2C19 (Homo sapiens) (P33261 whole entry, looked up): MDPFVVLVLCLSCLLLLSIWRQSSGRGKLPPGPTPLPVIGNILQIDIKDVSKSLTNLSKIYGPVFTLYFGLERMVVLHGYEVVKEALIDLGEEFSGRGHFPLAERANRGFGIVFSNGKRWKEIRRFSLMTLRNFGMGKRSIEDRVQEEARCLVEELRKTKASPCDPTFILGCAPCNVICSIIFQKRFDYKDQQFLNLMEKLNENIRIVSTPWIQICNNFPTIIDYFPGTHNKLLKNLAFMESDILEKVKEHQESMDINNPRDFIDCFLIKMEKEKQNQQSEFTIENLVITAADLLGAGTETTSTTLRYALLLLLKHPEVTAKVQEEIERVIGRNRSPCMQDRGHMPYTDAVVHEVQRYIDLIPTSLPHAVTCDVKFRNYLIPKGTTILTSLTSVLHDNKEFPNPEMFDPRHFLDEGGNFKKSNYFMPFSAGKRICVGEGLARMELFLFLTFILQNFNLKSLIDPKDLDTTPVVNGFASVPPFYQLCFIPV
Chain of Apoptosis regulator Bcl-2 (Homo sapiens) (P10415 whole entry, looked up): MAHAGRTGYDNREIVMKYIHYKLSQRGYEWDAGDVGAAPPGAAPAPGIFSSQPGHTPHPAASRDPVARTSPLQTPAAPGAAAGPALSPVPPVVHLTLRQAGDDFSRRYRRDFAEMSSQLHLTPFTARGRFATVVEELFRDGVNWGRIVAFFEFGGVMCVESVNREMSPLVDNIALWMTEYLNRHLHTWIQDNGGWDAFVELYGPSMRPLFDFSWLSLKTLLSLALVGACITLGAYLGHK
Chain of Caspase-3 (Homo sapiens) (P42574 whole entry, looked up): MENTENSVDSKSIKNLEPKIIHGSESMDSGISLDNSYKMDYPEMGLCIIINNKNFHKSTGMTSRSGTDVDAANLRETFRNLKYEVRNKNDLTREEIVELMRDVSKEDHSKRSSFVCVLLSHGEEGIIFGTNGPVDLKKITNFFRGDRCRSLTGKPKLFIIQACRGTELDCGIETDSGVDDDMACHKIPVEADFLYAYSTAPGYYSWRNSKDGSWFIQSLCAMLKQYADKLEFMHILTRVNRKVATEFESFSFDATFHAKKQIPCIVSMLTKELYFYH
Chain of Broad substrate specificity ATP-binding cassette transporter ABCG2 (Homo sapiens) (Q9UNQ0 whole entry, looked up): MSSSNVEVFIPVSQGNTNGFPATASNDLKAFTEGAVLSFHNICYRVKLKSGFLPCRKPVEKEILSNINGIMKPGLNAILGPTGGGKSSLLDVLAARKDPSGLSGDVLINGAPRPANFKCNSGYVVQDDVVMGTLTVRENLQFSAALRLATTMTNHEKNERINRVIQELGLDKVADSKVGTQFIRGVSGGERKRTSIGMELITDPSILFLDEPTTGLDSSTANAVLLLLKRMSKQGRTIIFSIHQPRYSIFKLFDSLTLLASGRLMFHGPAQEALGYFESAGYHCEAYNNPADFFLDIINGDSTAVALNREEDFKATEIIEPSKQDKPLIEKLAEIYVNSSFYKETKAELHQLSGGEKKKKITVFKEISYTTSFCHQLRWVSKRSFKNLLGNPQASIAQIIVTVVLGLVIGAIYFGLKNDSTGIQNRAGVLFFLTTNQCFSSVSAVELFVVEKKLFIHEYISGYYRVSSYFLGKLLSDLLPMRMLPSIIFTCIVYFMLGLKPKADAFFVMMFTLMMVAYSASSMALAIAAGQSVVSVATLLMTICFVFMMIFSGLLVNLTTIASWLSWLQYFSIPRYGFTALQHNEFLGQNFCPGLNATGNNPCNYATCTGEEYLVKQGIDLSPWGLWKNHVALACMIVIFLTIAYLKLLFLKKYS

CO/C=C(/C(=O)OC)c1ccccc1Oc1cc(Oc2ccccc2C#N)ncn1
inactive: [2] | [6] | [8] | [11] | Caspase-3 (Homo sapiens) | [12]
active: [1] 45.4 µM and 63 µM and 40.5 µM | [2] 86.9 µM and 83.9 µM | [3] 32 µM and 25.5 µM and 12.6 µM | [4] 50 µM and 63.3 µM | [5] 41.4 µM and 50 µM and 34 µM | [7] 77.2 µM and 69 µM and 72.1 µM | [9] 37.9 µM and 69.5 µM and 25.5 µM | [10] 86.3 µM and 85.9 µM and 86.9 µM | [13] 84.5 µM and 65.9 µM and 66.5 µM | [14] 75.2 µM and 72.2 µM and 71.5 µM | [15] 84.1 µM and 83.3 µM and 82.3 µM

O=C(O)c1nc(Cl)ccc1Cl
active: [5] 27.3 µM | [13] 50 µM
inactive: [1] | [2] | [3] | [4] | [5] | [6] | [7] | [8] | [9] | [10] | [11] | Caspase-3 (Homo sapiens) | [12] | [13] | [16] | [14] | [15]

CC1=C(C(=O)Nc2ccccc2)SCCO1
active: [1] 50 µM | [17] 50 µM | [13] 50 µM | [14] 45 µM
inactive: all other assays above
